Screens as filed in PubChem BioAssay.
Cav32 inh: inhibitors of human Cav3.2 T-type calcium channel | O95180 | Cav3.2-expressing cells, Fluo-4 calcium fluorescence FDSS; hits give low values | B-score at 10 µM | actives 4% (n = 100,000) | AID 449739;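 active = single-dose well whose peak fluorescence ratio is a statistical outlier from its plate by either plate-standardised score or position-corrected B-score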
CYP2C9 act: CYP2C9 (human) activation; P11712; recombinant CYP2C9, luciferin-H conversion, luminescence; hits give high values; factor 1 = untreated enzyme, 0 = blocked; activation factor at 5 µM; actives 1.4% (n = 96,000); AID 1024;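 active = activation factor of 2 or more for CYP2C9 at a 5 µM dose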
Target sequence (P11712 whole entry, looked up): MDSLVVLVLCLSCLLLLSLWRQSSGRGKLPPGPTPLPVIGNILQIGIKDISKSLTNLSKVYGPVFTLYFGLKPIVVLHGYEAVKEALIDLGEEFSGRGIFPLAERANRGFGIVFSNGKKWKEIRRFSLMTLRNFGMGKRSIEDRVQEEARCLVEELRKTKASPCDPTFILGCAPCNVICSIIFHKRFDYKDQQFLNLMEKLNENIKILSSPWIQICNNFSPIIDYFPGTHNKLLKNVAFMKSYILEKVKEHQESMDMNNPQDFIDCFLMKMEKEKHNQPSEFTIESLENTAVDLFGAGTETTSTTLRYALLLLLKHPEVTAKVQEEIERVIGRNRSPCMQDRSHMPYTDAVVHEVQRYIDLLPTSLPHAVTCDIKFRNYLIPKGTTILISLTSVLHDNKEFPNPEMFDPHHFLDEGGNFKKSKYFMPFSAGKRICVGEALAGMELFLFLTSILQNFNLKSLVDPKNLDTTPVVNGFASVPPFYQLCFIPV
CYP2C9 inh: human CYP2C9 inhibition; CYP2C9 Supersomes, luciferin-H conversion, luminescence; inhibition, % at 5 µM; P11712; actives 20% (n = 96,000);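 active = blocking of liver enzyme CYP2C9 beyond about 50% at 5 µM, limit read from the data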
CYP2C19 inhib: inhibitors of human CYP2C19; P33261; CYP2C19 Supersomes, luciferin-H EGE luminescence, 30 min; inhibition, % at 5 µM; actives 21% (n = 96,000);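 active = CYP2C19 inhibition above a set limit at 5 µM in the primary screen, cut at about 50% in these data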
CYP2C19 activ: increases human CYP2C19 enzyme activity. P33261. activation factor at 5 µM. 96,000 tested, under 10 active. recombinant CYP2C19, luciferin-H EGE luminescence; hits give high values; 0 = fully inhibited enzyme, 1 = untreated enzyme. AID 1025;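 active = activation factor of at least 2 at 5 µM in the primary screen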
Hits are given with their value; i = inactive; nt = no result shown. Most compounds without a hit are left out; they make up all but 27% or so of the library.

SMILES | Cav32 inh | CYP2C9 act | CYP2C9 inh | CYP2C19 inhib | CYP2C19 activ
CCCNC(=O)CC1C(=O)N(Cc2ccccc2)C(C)c2nc3ccccc3n21 (centres undefined) | i | i | i | 67 | i
N/C(=N\OC(=O)c1ccc(Cl)cc1)c1nonc1N | i | i | i | i | i
COc1ccc(CCNC(=O)CN2CCN(Cc3ccc(F)cc3)C2=O)cc1OC | nt | i | i | i | i
COc1ccc2c(c1)nc(SCC(=O)c1cccs1)n2C | i | i | i | 51 | i
COc1ccc(OC)c(S(=O)(=O)N(C)CC(=O)Nc2ccc3c(c2)OCCO3)c1 | i | i | 75 | i | i
CCCCOCCCNC(=O)/C=C/c1ccccc1Cl | i | nt | nt | nt | nt
COc1ccc(OC)c(CN2CCN(C(=O)c3cccs3)CC2)c1 | i | i | 70 | 91 | i
N#Cc1nc(COc2ccc(F)cc2)oc1N1CCN(Cc2ccccc2)CC1 | nt | i | 92.6 | 73.3 | i
CCN(CC)C(=O)C1CCCN(Cc2ccccc2C(F)(F)F)C1 (centres undefined) | nt | i | i | 58 | i
CCNC(=O)CN1C(=O)NC2(CCCc3cc(OC)ccc32)C1=O (centres undefined) | i | i | i | i | i
CC(C)(C)N1CC(c2nc3ccccc3n2Cc2ccccc2)CC1=O (centres undefined) | i | i | 79 | i | i
OCCNc1nc(OCC(F)(F)F)nc(N2CCN(C34CC5CC(CC(C5)C3)C4)CC2)n1 | i | i | i | i | i
O=c1c(Cl)c(N2CCCCC2)cnn1-c1nc2ccccc2[nH]1 | i | i | i | 62.3 | i
COc1ccccc1CC1(C)NC(=O)N(CC(=O)Nc2cc(C)on2)C1=O (centres undefined) | i | i | i | i | i
CCC(=O)NC(=S)Nc1ccccc1C(F)(F)F | i | nt | nt | nt | nt
O=C(CN1C(=O)c2ccccc2C1=O)Nc1ccccc1C(=O)N1CCCC1 | i | i | i | i | i
Cc1ccc(N2CC(c3nc4ccccc4n3C)CC2=O)cc1C (centres undefined) | i | i | i | i | i
CCn1c(-c2cc(-c3cccc(OC)c3)nc3ccccc23)n[nH]c1=S | i | i | 91 | i | i
CCOC(=O)c1cnn(CCOC(=O)C2CC2)c1NC(=O)C1CC1 | -3.6 | i | i | i | i
CCOCCCNS(=O)(=O)c1ccc(OC)c(Cl)c1Cl | i | nt | nt | nt | nt
CC(=O)NCCC(=O)Nc1ccc(F)cc1C | nt | i | i | i | i
COc1ccc(N2C(=O)CCC(C(=O)N3CCCCCC3)C2c2ccc(OC)c(OC)c2)cc1 (centres undefined) | i | i | i | i | i
O=C(c1ccc(S(=O)(=O)NCC2CCCO2)cc1)N1CCc2ccccc21 (centres undefined) | i | i | i | i | i
CS(=O)(=O)N(CC(=O)NC1CCCC1)c1cccc(F)c1 | i | i | i | i | i
COC(=O)C1=C(C)N=C2SC(C)C(=O)N2C1c1cccc(F)c1 (centres undefined) | -4.64 | i | i | i | i
SMILES | Cav32 inh | CYP2C9 act | CYP2C9 inh | CYP2C19 inhib | CYP2C19 activ
O=C(Nc1ccccc1)C1=C[C@H](C2CC2)C[C@H](OCCCCO)O1 | i | nt | nt | nt | nt
O=C(Nc1ccccc1)C1CC=CCC1C(=O)OCC1CCCO1 (centres undefined) | i | i | i | i | i
O=C(Nc1ccc2c(c1)oc1ccc(S(=O)(=O)N3CCCC3)cc12)C1CC1 | i | i | 53 | i | i
CCCn1c(=O)[nH]c(=O)c2c1nc(-c1ccc(OC(F)F)c(OC)c1)n2CCOC | i | i | 54 | i | i
CC(Nc1ccccc1)C(=O)Nc1ccc(F)cc1 (centres undefined) | i | i | i | i | i
COC(=O)COc1ccc(S(=O)(=O)N2CCN(c3ccc(F)cc3)CC2)cc1 | nt | i | i | i | i
CCOC(=O)CSc1nc2c(c(=O)n(C)c(=O)n2C)n1CCCc1ccccc1 | i | i | 73 | 57 | i
O=C(CSc1nnc(-c2cccnc2)n1-c1ccccc1)NCc1ccc2c(c1)OCO2 | i | i | i | i | i
N#Cc1c(NCCCO)nc(-c2ccco2)c2c1CCCC2 | i | i | 91.7 | 60.9 | i
O=C(C1CCN(S(=O)(=O)c2cccc3cccnc23)CC1)N1CC=C(c2ccccc2)CC1 | nt | i | i | 75.4 | i
Cc1csc(SCC(=O)Nc2nc(-c3ccccc3)cs2)n1 | -6 | i | i | i | i
Cc1cccc(NC(=O)Cn2c(=O)n(Cc3ccco3)c(=N)c3c4c(sc32)COC(C)(C)C4)c1 | -4.19 | i | 60.6 | 58.7 | i
COc1ccc(NC(=O)CSc2ccccc2)c(OC)c1 | i | nt | nt | nt | nt
CC1=CC(C)(C)N(C(=O)CSc2ncn[nH]2)c2ccccc21 | i | i | i | i | i
CCOC(=O)c1c(SC)nc(SC)c2c1CCC2 | i | i | i | i | i
O=C1c2ccccc2S(=O)(=O)c2cc(C(=O)N3CCN(c4ccc(Cl)cn4)CC3)ccc21 | i | nt | nt | nt | nt
Cc1ccc(C)c(N2CCN(C(=O)CC3Sc4ccccc4NC3=O)CC2)c1 (centres undefined) | -6.9 | i | 51 | 71 | i
